Records with an inconclusive call do not appear. Entries that show only a call come without a potency. Activity calls are given as the source filed them. Calls come from the whole dose curve; as a rule, active = well fitted cell-killing curve with a large enough effect; inconclusive = small, poorly fitted or top-dose-only effect, or effect the other way; inactive = no such curve, though single readings can be large or run the other way.
Potency is the fitted concentration of half-maximal effect.

The test is described as follows: Quantitative High-Throughput drug screen in 47 multiple myeloma cell lines against the NCATS MIPE library collection: ARD_JJKsccE7 cell viability assay (AID 1918929). The settings on record: ARD myeloma cell line viability, CellTiter-Glo, 48 h; series mostly up to 45.8 µM. An outline of the steps: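 Steps: seed 500 cells per well; pin-transfer MIPE 4.0 library; incubate 48 h at 37C, 5% CO2, humidified; add CellTiter-Glo, 5 min room temperature; read luminescence.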
For orientation: Cellular ATP, detected with luciferase, serves as a proxy for viable cell number.
As for `Cc1ccc2c(c1)c1c(n2CCc2ccc(C)nc2)CCN(C)C1`, the Potency entry was “inactive”.

Consider `CCCCn1c(=O)n(Cc2ccccc2F)c(=O)c2[nH]c(Cc3ccc(NC(C)=O)cc3)nc21`, for which the Potency result was “inactive”.

Regarding `CN(C)CCOc1cc(-c2cn[nH]c2)ccc1NC(=O)C1COc2ccccc2O1` (centres undefined), the Potency result is “inactive”.

`Cn1c(=O)c(-c2c(Cl)cccc2Cl)cc2cnc(Nc3cccc(C(=O)O)c3)nc21`: the Potency is 469 nM (active).

As to `Cc1nc2c([nH]1)CCN(C(=O)c1ccc(NC(=O)c3ccccc3-c3ccccc3)cc1)c1ccccc1-2`, the Potency result was “inactive”.

For `Cc1c(C(=O)Nc2ccc(N3C[C@@H](C)O[C@@H](C)C3)nc2)cccc1-c1ccc(OC(F)(F)F)cc1`, the Potency was 935 nM (active).

As for `O=C(Nc1cccc(C(F)(F)F)c1)Nc1cc(S(=O)(=O)NC2CC2)ccc1-c1ccsc1`, the Potency entry is “inactive”.

`O=C(CC12CC3CC(CC(C3)C1)C2)Nc1cccc2nc(NCCNCCO)ccc12`: the Potency is 18700 nM (active).

For the molecule `COC(=O)N1CCN(Cc2cccc(NC(=O)Nc3ccc(C)nc3)c2F)CC1`, the Potency entry was “inactive”.

For `CS(=O)(=O)c1ccc(C2=C(c3ccccc3)C(=O)OC2)cc1`, the Potency entry is “inactive”.

Turning to `CCN1CCC(n2cc(CNc3cc(Cl)c4ncc(C#N)c(Nc5ccc(F)c(Cl)c5)c4c3)nn2)CC1`, the Potency was 5900 nM (active).

Turning to `Cc1cnc(-c2cc(N3CCN(C(=O)CCS(C)(=O)=O)CC3)ncc2Cl)c(C)c1`, the Potency entry was “inactive”.

In the case of `CN(C)c1nc(Cc2ccc(NC(=O)c3ccc(C(F)(F)F)cc3)cc2)nc(N(C)C)c1CC(=O)O`, the Potency result was “inactive”.

Consider `COc1nccc(-c2c(-c3ccc(F)cc3)ncn2C2CCC(O)CC2)n1` (centres undefined), for which the Potency was 8.3 nM (active).

Values taken from PubChem BioAssay (NCATS).
